Some test systems named below: NCI-H23 lung; NCI-H226 lung; NCI-H322M lung; HOP-62 NSCLC; NCI-H460 lung; HOP-92 NSCLC; NCI-H522 lung; A549/ATCC NSCLC; 786-0 renal; COLO 205 colon; DU-145 prostate; K-562 leukemia; MALME-3M melanoma; MDA-MB-231 breast; RXF 393 renal; SF-268 CNS; SF-295 CNS; SF-539 CNS; UACC-257 melanoma; M14 melanoma.
Assay in all cases: NCI-60 one-dose screen, 48 h (100 = growth as untreated, 0 = no growth, -100 = all killed)
Holding throughout (settings): 10 µM unless noted

Drawing on PubChem BioAssay (NCI), this text covers growth for seven compounds.

Compounds without any hit were thinned out: in the full panel of roughly 83,000, 20% have a hit.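 Values shown are percent growth following 48 h exposure of cells in 96-well plates to a single concentration of compound; below 10 was considered active.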 Values without a mark were called inactive. Active and inactive are the calls of the source.

With `S=c1ssnc1-c1cccs1`, the growth in the test on NCI-H23 lung was 85%; in the test with NCI-H226 lung, 96.1%; in the test on NCI-H322M lung, 94.5%; in the test on HOP-62 NSCLC, 103%; in the test with NCI-H460 lung, 107%; in the test on HOP-92 NSCLC, 80.5%. In addition, the growth in the test on NCI-H522 lung is 96.3%; in the test with A549/ATCC NSCLC, 117%; in the test with 786-0 renal it was 65.1%; with COLO 205 colon, 115%; with DU-145 prostate, 123%; with K-562 leukemia, 73.3%. For the same compound, the growth was 66.3% in the test with MALME-3M melanoma; 88.8% in the test with MDA-MB-231 breast; 116% in the test on RXF 393 renal; 97.9% in the test on SF-268 CNS; 78.3% in the test with SF-295 CNS; 106% with SF-539 CNS. Also, the growth is 107% in the test with UACC-257 melanoma and 94.2% in the test with M14 melanoma.

On to `COc1ccc2cc(-c3ccc(-c4ccc(C(=N)N)s4)s3)ccc2c1`, for which the growth in the test on NCI-H23 lung was 0.368% (active); in the test with NCI-H226 lung, 97%; with NCI-H322M lung, 22.6%; with HOP-62 NSCLC, -8.34% (active); with NCI-H460 lung, -59.8% (active); with HOP-92 NSCLC, 65.5%. Besides, the growth in the test on NCI-H522 lung was -46.7% (active); in the test on A549/ATCC NSCLC it was -18.9% (active); in the test on 786-0 renal, -53.6% (active); with COLO 205 colon it was -4.44% (active); with DU-145 prostate it was -67.2% (active); in the test on K-562 leukemia, -42.8% (active). The growth is 101% in the test with MALME-3M melanoma; -15.2% (active) in the test with MDA-MB-231 breast; -25.9% (active) in the test on RXF 393 renal; -33.9% (active) in the test on SF-268 CNS; 86% in the test with SF-295 CNS; 89.5% in the test on SF-539 CNS. The results for the growth in the test on UACC-257 melanoma and with M14 melanoma were 62.8% and 36.2%, respectively.

Take `COc1ccc2c(c1)c(-c1nonc1-c1c[nH]c3ccc(Br)cc13)cn2C`: the growth in the test on NCI-H23 lung was 55.6%; with NCI-H226 lung, 84.6%; in the test with NCI-H322M lung, 55.8%; with HOP-62 NSCLC, 29.6%; in the test with NCI-H460 lung, 23.7%; in the test on HOP-92 NSCLC, 75.6%. For the same compound, the growth in the test with NCI-H522 lung is 11.3%; in the test with A549/ATCC NSCLC it was 28.1%; in the test on 786-0 renal, 58.6%; in the test on COLO 205 colon, 23.9%; in the test with DU-145 prostate it was 61.2%; with K-562 leukemia it was 11.5%. For the same compound, the growth is 46.3% in the test with MALME-3M melanoma; 43.4% in the test with MDA-MB-231 breast; 67% in the test with RXF 393 renal; 48.3% in the test with SF-268 CNS; 40.2% with SF-295 CNS; 56.6% in the test with SF-539 CNS. The values for the growth in the test on UACC-257 melanoma and with M14 melanoma were 64.7% and 20.8%, respectively.

As for `Cc1c2ccccc2nc2c1ccc1cccnc12`, the growth was 74.5% in the test with NCI-H23 lung; 96.5% in the test on NCI-H226 lung; 101% in the test with NCI-H322M lung; 105% with HOP-62 NSCLC; 73.8% with NCI-H460 lung; 106% in the test on HOP-92 NSCLC. Also, the growth in the test with NCI-H522 lung is 63.5%; with A549/ATCC NSCLC, 59.8%; in the test with 786-0 renal, 95.8%; with COLO 205 colon it was 50.8%; in the test on DU-145 prostate it was 95.6%; in the test on K-562 leukemia, 44.1%. The growth in the test with MALME-3M melanoma is 88.3%; in the test with MDA-MB-231 breast, 103%; in the test on RXF 393 renal, 108%; with SF-268 CNS it was 99.8%; in the test with SF-295 CNS, 89.3%; in the test with SF-539 CNS, 100%. Also, the growth with UACC-257 melanoma was 72.3%; in the test with M14 melanoma, 84.9%.

`COc1ccc(Nc2ncc(C(N)=O)c(NCCCNC(=O)C3CCC3)n2)cc1`: the growth in the test with NCI-H23 lung was 76.9%; in the test with NCI-H226 lung, 62.7%; in the test on NCI-H322M lung, 79%; with HOP-62 NSCLC it was 35.9%; in the test with NCI-H460 lung, 68.6%; with HOP-92 NSCLC, 60.6%. Besides, the growth in the test on NCI-H522 lung was 77.1%; in the test with A549/ATCC NSCLC, 83.1%; with 786-0 renal, 74.1%; with COLO 205 colon, 3.6% (active); in the test on DU-145 prostate, 77.3%; in the test with K-562 leukemia it was 39.5%. The growth in the test on MALME-3M melanoma was 95.2%; in the test with MDA-MB-231 breast it was 26.5%; with RXF 393 renal, 17%; in the test with SF-268 CNS it was 80.9%; with SF-295 CNS it was 75.7%; in the test with SF-539 CNS, 14.3%. For the same compound, the growth is 112% in the test with UACC-257 melanoma and 67.7% with M14 melanoma.

Take `COc1ccc(Cl)cc1Nc1nc(C(F)(F)F)ccc1C(=O)N/N=C/c1ccccc1Cl`: the growth with NCI-H23 lung was 16.9%; in the test on NCI-H226 lung it was 17.3%; with NCI-H322M lung, 1.34% (active); with HOP-62 NSCLC it was 18.3%; with NCI-H460 lung it was 4.25% (active); in the test with HOP-92 NSCLC, -47.7% (active). The growth with NCI-H522 lung is -13.9% (active); in the test with A549/ATCC NSCLC, 10.9%; with 786-0 renal, 11.8%; in the test on COLO 205 colon, -59.5% (active); with DU-145 prostate it was 14.6%; in the test with K-562 leukemia, 2.37% (active). Further, the growth in the test on MALME-3M melanoma was 11%; in the test with MDA-MB-231 breast, -7.46% (active); in the test on RXF 393 renal it was 0.498% (active); with SF-268 CNS it was 13.6%; with SF-295 CNS, -12.1% (active); with SF-539 CNS, -7.07% (active). Besides, the values for the growth with UACC-257 melanoma and with M14 melanoma were 2.7% (active) and 15.2%, respectively.

In the case of `Cn1cc(-c2nonc2-c2c[nH]c3ccccc23)c2ccccc21`, the growth in the test with NCI-H23 lung was 29.7%; in the test on NCI-H226 lung it was 44.5%; with NCI-H322M lung it was 33.9%; in the test with HOP-62 NSCLC, 14.3%; in the test on NCI-H460 lung, 4.95% (active); in the test on HOP-92 NSCLC, 5.1% (active). In addition, the growth was -5.43% (active) with NCI-H522 lung; 18.3% in the test with A549/ATCC NSCLC; 23% in the test on 786-0 renal; -22.7% (active) with COLO 205 colon; 17.4% with DU-145 prostate; 5.23% (active) in the test on K-562 leukemia. In addition, the growth is 42.9% with MALME-3M melanoma; 0.833% (active) with MDA-MB-231 breast; -3.69% (active) in the test with RXF 393 renal; 25.8% with SF-268 CNS; 8.43% (active) with SF-295 CNS; -35.4% (active) in the test with SF-539 CNS. Further, the results for the growth in the test with UACC-257 melanoma and in the test with M14 melanoma were 33.2% and 7.06% (active), respectively.
